A short description of test [1]: ATG_CMV_CIS: Attagene CIS-FACTORIAL HepG2 Assay for human CMV (Internal Marker) (AID 2282928).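 Also: endpoint acts as a background internal control marker rather than a target.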 The conditions noted are these: HepG2 CMV promoter reporter, transcription factor profiling; actives raise or lower the signal. The method, boiled down:
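Cell system: HepG2, transiently transfected multiple reporter units under cis promoters. Exposure: 24 h. Detection: RT-PCR, FAM labeling, HpaI digestion, capillary electrophoresis. Analysis: bidirectional, DMSO baseline.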

In test [2] the target is Transcription factor E2F1 (Homo sapiens) (UniProt Q01094). The experiment in a line: ATG_E2F_CIS: Attagene CIS-FACTORIAL HepG2 Assay for human E2F Transcription Factor 1 (AID 2282935). The conditions noted are these: HepG2 Attagene cis-reporter, E2F reporter RNA transcripts; actives raise or lower the signal. A digest of the protocol: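 Endogenous E2F1 activity read through cis-promoter reporter units transfected into HepG2. After 24 h compound treatment, reporter mRNA measured by RT-PCR, HpaI digestion and capillary electrophoresis. Bidirectional fit versus DMSO.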
Sequence of Transcription factor E2F1 (Homo sapiens) (Q01094 whole entry, looked up): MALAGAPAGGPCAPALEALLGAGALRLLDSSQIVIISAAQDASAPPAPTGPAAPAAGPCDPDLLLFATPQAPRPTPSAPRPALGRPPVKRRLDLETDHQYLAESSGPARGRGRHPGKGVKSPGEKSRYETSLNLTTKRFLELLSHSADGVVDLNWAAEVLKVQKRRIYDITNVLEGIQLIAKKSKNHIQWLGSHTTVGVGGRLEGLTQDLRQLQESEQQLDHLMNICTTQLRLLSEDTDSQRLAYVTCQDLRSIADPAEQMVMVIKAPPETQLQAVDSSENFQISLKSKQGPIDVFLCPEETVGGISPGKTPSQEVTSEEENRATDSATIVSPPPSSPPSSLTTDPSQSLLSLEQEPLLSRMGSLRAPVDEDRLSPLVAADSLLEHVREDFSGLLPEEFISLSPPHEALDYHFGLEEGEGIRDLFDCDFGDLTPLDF

A short description of test [3]: ATG_M_61_CIS: Attagene CIS-FACTORIAL HepG2 Assay for M61 Transcription Factor (Internal Marker) (AID 2282937). The conditions noted are these: HepG2 Attagene CIS-FACTORIAL M61 internal marker reporter; actives raise or lower the signal. A digest of the protocol: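 HepG2 cells transiently transfected with cis-element-driven multiple reporter transcription units, dosed for 24 h. Reporter mRNA measured by RT-PCR, 6-FAM primer-extension labelling, HpaI digestion and capillary electrophoresis; bidirectional fit versus DMSO baseline.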

A short description of test [4]: ATG_DR4_LXR_CIS: Attagene CIS-FACTORIAL HepG2 Assay for human Liver X Receptor (LXR), DR4 submotif (AID 2282929). The conditions noted are these: HepG2 Attagene DR4 cis-reporter, mRNA transcription; actives raise or lower the signal. The method, boiled down:
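HepG2 cells transiently transfected with cis-promoter-driven multiplexed reporter units (DR4 element) were dosed for 24 h. Reporter mRNA was quantified by RT-PCR, fluorescent primer extension, HpaI digestion and capillary electrophoresis; bidirectional fitting versus DMSO baseline.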

Test [5] concerns the target Aryl hydrocarbon receptor (Homo sapiens) (UniProt P35869). The test can be described thus: ATG_Ahr_CIS: Attagene CIS-FACTORIAL HepG2 Assay for human Aryl Hydrocarbon Receptor (Ahr) (AID 2282930). The conditions noted are these: HepG2 AhR cis-factorial reporter transcription; actives raise or lower the signal. A digest of the protocol:
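HepG2 cells transiently transfected with cis-element-driven multiplexed reporter units; endogenous AhR activity read as reporter mRNA 24 h after dosing, via RT-PCR, 6-FAM labelling, HpaI digestion and capillary electrophoresis. Bidirectional fit relative to DMSO.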

Test [6] in a line: ATG_AP_1_CIS: Attagene CIS-FACTORIAL HepG2 Assay for human Activator Protein 1 (AP-1) (AID 2282931). The conditions noted are these: HepG2 Attagene cis-factorial AP-1 reporter mRNA; actives raise or lower the signal. The method, boiled down:
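HepG2 cells transiently transfected with cis-element-driven multiplex reporter units; 24 h compound exposure. Reporter mRNA quantified by RT-PCR, FAM-labelled fragments resolved by capillary electrophoresis; bidirectional fit versus DMSO baseline.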

Test [7] can be described thus: ATG_AP_2_CIS: Attagene CIS-FACTORIAL HepG2 Assay for human Activator Protein 2 (AP-2) (AID 2282932). The conditions noted are these: HepG2 AP-2 cis-reporter, Attagene transcription factor profiling; actives raise or lower the signal. The method, boiled down: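 HepG2 cells transiently transfected with cis-element reporter units and exposed for 24 h. Reporter mRNA measured by RT-PCR, FAM labelling, HpaI digestion and capillary electrophoresis. Changes in either direction fitted relative to DMSO.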

A short description of test [8]: ATG_BRE_CIS: Attagene CIS-FACTORIAL HepG2 Assay for human Bone Morphogenetic Protein (BMP) Response Element (BRE) (AID 2282933). The conditions noted are these: HepG2 BMP response element reporter, Attagene transcription factor profiling; actives raise or lower the signal. The method, boiled down: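 HepG2 cells transiently transfected with CIS reporter units (endogenous TF activity, BMP response element), dosed 24 h. Reporter mRNA quantified by RT-PCR, fluorescent labelling and capillary electrophoresis; bidirectional fit vs DMSO baseline.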

Test [9] addresses Retinoic acid receptor alpha (Homo sapiens) (UniProt P10276). The test can be described thus: ATG_DR5_RAR_CIS: Attagene CIS-FACTORIAL HepG2 Assay for human Retinoic Acid Receptor Alpha (RARE), DR5 submotif (AID 2282934).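 As to AC50: reporter responds to endogenous RAR alpha beta and gamma in HepG2 not RARA alone.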 The conditions noted are these: HepG2 Attagene cis-factorial RARE DR5 reporter, mRNA; actives raise or lower the signal. A digest of the protocol: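 HepG2 cells transiently transfected with multiplexed reporter units; DR5 cis-element drives reporter through endogenous transcription factors. After 24 h dosing, reporter mRNA quantified by RT-PCR, fluorescent labeling, HpaI digestion and capillary electrophoresis; bidirectional fitting versus DMSO.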

Test [10] can be described thus: ATG_E_Box_CIS: Attagene CIS-FACTORIAL HepG2 Assay for human Enhancer Box (E-box) (AID 2282936). The conditions noted are these: HepG2 E-box cis-reporter transcription, actives raise or lower the signal. A digest of the protocol: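 HepG2 cells transiently transfected with multiplexed cis-element reporter units, dosed 24 h; reporter mRNA quantified by RT-PCR, 6-FAM labelling, HpaI digestion and capillary electrophoresis. E-box (USF1) signal fitted bidirectionally vs DMSO.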

The text below walks through data of PubChem BioAssay (EPA / NIEHS).

By AC50 is commonly meant the concentration giving half of the maximal activity seen.

Several values for one entry are separate records, joined by “and”; a condition that tells them apart may be missing. Equal values may be shown once. Some structures have more than one record in an assay (separate samples or runs), and their calls can disagree. Activity calls are given as the source filed them. The calls were made as follows: active = hit-call score of the fitted dose curve at least 0.9, where 1 is the maximum; inactive = score below 0.9.

Sequence of Aryl hydrocarbon receptor (Homo sapiens) (P35869 whole entry, looked up): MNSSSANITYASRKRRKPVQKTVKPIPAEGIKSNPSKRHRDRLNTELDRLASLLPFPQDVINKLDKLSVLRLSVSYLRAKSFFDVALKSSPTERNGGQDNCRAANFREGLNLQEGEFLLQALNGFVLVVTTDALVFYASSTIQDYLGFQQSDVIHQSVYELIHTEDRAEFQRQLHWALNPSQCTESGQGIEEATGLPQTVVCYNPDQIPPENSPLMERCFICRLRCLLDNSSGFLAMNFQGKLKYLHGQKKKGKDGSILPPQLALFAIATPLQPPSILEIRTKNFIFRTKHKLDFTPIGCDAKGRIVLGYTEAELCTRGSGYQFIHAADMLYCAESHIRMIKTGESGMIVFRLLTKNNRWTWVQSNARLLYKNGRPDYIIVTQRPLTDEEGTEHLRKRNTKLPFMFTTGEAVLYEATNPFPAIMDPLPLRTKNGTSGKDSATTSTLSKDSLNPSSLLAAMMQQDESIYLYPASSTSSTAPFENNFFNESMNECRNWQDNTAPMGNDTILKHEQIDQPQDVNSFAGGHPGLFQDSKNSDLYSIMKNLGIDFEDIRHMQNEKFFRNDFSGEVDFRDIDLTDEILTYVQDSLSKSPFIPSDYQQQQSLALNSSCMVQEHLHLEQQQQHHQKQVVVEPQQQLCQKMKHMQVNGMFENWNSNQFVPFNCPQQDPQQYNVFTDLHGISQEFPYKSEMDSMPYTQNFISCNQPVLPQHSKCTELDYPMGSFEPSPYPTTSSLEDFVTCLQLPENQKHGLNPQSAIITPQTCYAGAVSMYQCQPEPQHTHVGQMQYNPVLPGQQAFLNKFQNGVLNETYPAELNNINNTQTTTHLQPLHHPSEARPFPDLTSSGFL
Sequence of Retinoic acid receptor alpha (Homo sapiens) (P10276 whole entry, looked up): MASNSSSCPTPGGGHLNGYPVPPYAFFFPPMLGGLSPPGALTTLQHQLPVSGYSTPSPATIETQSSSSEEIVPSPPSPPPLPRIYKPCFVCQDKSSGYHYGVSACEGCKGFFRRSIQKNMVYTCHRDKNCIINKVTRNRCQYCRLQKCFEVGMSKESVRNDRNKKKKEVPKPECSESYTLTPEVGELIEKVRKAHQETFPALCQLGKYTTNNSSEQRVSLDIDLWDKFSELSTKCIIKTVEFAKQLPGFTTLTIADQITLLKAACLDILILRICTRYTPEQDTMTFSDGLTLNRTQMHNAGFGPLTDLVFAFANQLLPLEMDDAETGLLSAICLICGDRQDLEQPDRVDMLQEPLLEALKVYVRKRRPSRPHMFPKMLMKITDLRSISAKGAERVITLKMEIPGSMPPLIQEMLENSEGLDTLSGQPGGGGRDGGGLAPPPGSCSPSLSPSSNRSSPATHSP

`C[C@@H]1C[C@@H]([C@H](O)CC2CC(=O)NC(=O)C2)C(=O)[C@@H](C)C1`: the AC50 was 0.286 µM (active) in test [1]; 573 nM (active) and 632 nM (active) in test [2]. In addition, the result in test [1], in [2] and in [3] was inactive.
For `O=P(O)(O)CN(CP(=O)(O)O)CP(=O)(O)O`, the call in [1], in test [4], in test [5], in [6], in test [7] and in test [8] was inactive. For the same compound, the compound was classed as inactive in [9], in [2] and in [10].
`O=C(O)C(F)(F)C(F)(F)C(F)(F)C(F)(F)C(F)(F)C(F)(F)C(F)(F)C(F)(F)C(F)(F)C(F)(F)F`: the AC50 in test [1] is 50.4 µM (active) and 31.3 µM (active); in [4] it was 24.6 µM (active) and 13.1 µM (active); in [6], 23.9 µM (active); in test [7], 55.8 µM (active); in [9], 129 µM (active); in test [10], 54.5 µM (active). Besides, the compound was called inactive in [5], in [6], in test [7], in test [8], in test [9] and in [2]. Moreover, the result in [10] was inactive.
With `NC(=S)Nc1ccccc1`, the call in test [1], in test [4], in test [5], in test [6], in test [7] and in test [8] was inactive. The result in test [9], in test [2], in test [10] and in test [3] was inactive.
Turning to `CCSC(C)CC1CC(=O)C(C(CC)=NOC/C=C/Cl)=C(O)C1` (stereo unspecified), the compound was called inactive in test [1], in test [4], in test [6], in [7], in [8] and in test [9]. The outcome in test [2], in test [10] and in test [3] was inactive. Further, the concentration at half-maximal activity (AC50) in [5] was 28.4 µM (active).
As to `O=C1C(Cl)=C(Cl)C(=O)c2ccccc21`, the compound was called inactive in test [1], in test [4], in test [6], in test [7], in test [8] and in test [9]. Also, the compound was called inactive in [2] and in [10]. In test [5], the half-maximal activity concentration (AC50) was 1.86 µM (active).
For `Oc1ccc(-c2ccccc2)cc1`, the AC50 was 44.9 µM (active) in [1], 26.8 µM (active) in test [7], 154 µM (active) in [9] and 169 µM (active) in test [10]. The outcome in test [4], in [5], in [6], in test [8] and in [2] was inactive.
For `Fc1ccc(C2(Cn3cncn3)OC2c2ccccc2Cl)cc1` (stereo unspecified), the result in [1], in test [4], in test [6], in test [7], in [9] and in [2] was inactive. The result in test [10] and in test [3] was inactive. Besides, the values for the AC50 in test [5] and in test [8] were 13.3 µM (active) and 69.9 µM (active), respectively.
As for `COP(=S)(OC)Oc1cc(Cl)c(Cl)cc1Cl`, the call in test [1], in test [4], in test [7], in test [9], in test [2] and in [10] was inactive. For the same compound, the values for the AC50 in [5], in test [6] and in test [8] were 11.3 µM (active), 41.8 µM (active) and 64.5 µM (active), respectively.
On to `CN(C)P(=O)(N(C)C)N(C)C`, for which the result in test [1], in test [4], in test [5], in test [6], in [7] and in test [8] was inactive. Besides, the compound was classed as inactive in test [9], in test [2], in test [10] and in [3].
Regarding `Oc1cccc2cccnc12`, the AC50 is 139 µM (active) in [1] and 165 µM (active) in test [5]. Also, the compound was classed as inactive in test [1], in test [4], in test [5], in [7], in test [8] and in [2]. For the same compound, the outcome in [3] was inactive.
Regarding `O=C1C2(Cl)C3(Cl)C4(Cl)C(Cl)(Cl)C5(Cl)C3(Cl)C1(Cl)C5(Cl)C24Cl` (stereo unspecified), the concentration at half-maximal activity (AC50) in test [1] was 2.8 µM (active); in [4] it was 2.8 µM (active) and 4.23 µM (active); in [6] it was 3.57 µM (active) and 3.03 µM (active); in [7], 18.4 µM (active); in test [9] it was 20.9 µM (active); in test [2], 11.1 µM (active). The AC50 in [10] is 5.67 µM (active) and 5.25 µM (active). For the same compound, the call in [1], in test [4], in test [5], in test [6], in test [7] and in test [9] was inactive. Moreover, the result in test [2], in [10] and in [3] was inactive.
Consider `COc1cccc(C=O)c1`, for which the result in [1], in test [4], in test [5], in test [6], in test [7] and in test [8] was inactive. For the same compound, the outcome in test [9], in [2], in [10] and in test [3] was inactive.
Consider `O=c1[nH]c(=O)[nH]c(=O)[nH]1`, for which the result in test [1], in test [4], in [5], in test [6], in test [7] and in [8] was inactive. Also, the call in [9], in [2], in [10] and in test [3] was inactive.
Regarding `C=C(C)C(=O)[O][Sn]([CH2]CCC)([CH2]CCC)[CH2]CCC`, the half-maximal activity concentration (AC50) in test [1] is 0.288 µM (active); in test [6], 0.451 µM (active); in test [7], 0.412 µM (active); in test [9], 0.00707 µM (active); in test [10] it was 0.562 µM (active). The compound was called inactive in test [4], in [5], in [8] and in [2].
For the compound `OCC(O)CCl` (stereo unspecified), the result in test [1], in test [4], in test [5], in test [6], in [7] and in test [8] was inactive. In addition, the outcome in test [9], in [2], in test [10] and in [3] was inactive.
Take `CCOC(=O)Nc1cccc(OC(=O)Nc2ccccc2)c1`: the compound was classed as inactive in test [1], in test [4], in [5], in test [6], in test [7] and in [8]. In addition, the call in test [9], in [2] and in [10] was inactive.
In the case of `Cn1sc(Cl)cc1=O`, the outcome in test [1], in test [4], in test [6], in test [7], in test [8] and in [9] was inactive. Moreover, the call in [2], in [10] and in [3] was inactive. Further, the AC50 in test [5] is 67.3 µM (active).
`CC(=O)C=C(C)C`: the compound was classed as inactive in test [1], in [4], in [5], in test [6], in [7] and in test [8]. The outcome in test [9], in [2] and in [10] was inactive.
In the case of `CCc1ccccc1C`, the call in [1], in test [4], in test [5], in test [6], in test [7] and in test [8] was inactive. In addition, the result in test [9], in [2] and in test [10] was inactive.
For the compound `C[C@]12CCC(=O)C[C@@H]1CC[C@@H]1[C@@H]2CC[C@]2(C)[C@@H](O)CC[C@@H]12`, the figures for the half-maximal activity concentration (AC50) in [1], in [4] and in [5] were 52.1 µM (active), 116 µM (active) and 23.1 µM (active), respectively. Besides, the outcome in test [1], in test [4], in test [5], in test [6], in test [7] and in test [9] was inactive. The compound was classed as inactive in test [2] and in [3].
